In PubChem BioAssay (NCATS):
“And” between values parts separate entries of the source, which are not always exact repeats. Equal entries are not always repeated. Inconclusive results are not listed. Entries that show only a call come without a potency. The source made the active and inactive calls. Unless noted, the call rests on the fitted dose curve; in most records, active means well fitted curve in the direction sought with a large enough effect; inconclusive means small, poorly fitted or top-dose-only effect, or another doubt; inactive means no such curve, though single readings can be large; an effect the other way counts as inactive or inconclusive.

Columns and labels:
[1] = target: T1, Hexokinase-4 (Homo sapiens) + Glucokinase regulatory protein (Homo sapiens) (UniProt P35557+Q14397); test: qHTS assay for inhibitors of recombinant human GCK-GKRP interaction: Diaphorase-coupled assay (AID 743205)
Summary of the method: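 A kinetic fluorescence read (Ex 525/Em 590 nm, every minute for 30 minutes) tracked resorufin from a G6PDH-diaphorase coupled GCK reaction. It contained 10 nM GST-GCK, 10 nM FLAG-GKRP, 5 mM glucose, 0.4 mM ATP in Hepes pH 7.6. Normalized to with/without-enzyme DMSO controls.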

[2] = target: T1, Hexokinase-4 (Homo sapiens) + Glucokinase regulatory protein (Homo sapiens); test: qHTS assay for inhibitors of recombinant human GCK-GKRP interaction: ADP-Glo assay (AID 743206)
Summary of the method: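 Pin-transferred compounds meet a 15 nM GST-GCK/15 nM FLAG-GKRP/2 uM S6P mix (dispense concentrations). ATP is then added to 0.4 mM final with 5 mM glucose, and the reaction runs 60 min at room temperature. ADP is quantified luminescently.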

[3] = target: T1, Hexokinase-4 (Homo sapiens) + Glucokinase regulatory protein (Homo sapiens); test: qHTS assay for inhibitors of recombinant human GCK-GKRP interaction: HTRF assay (AID 743207)
Summary of the method: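 After 60 min equilibration at room temperature with anti-FLAG XL665 and anti-GST antibodies, FRET ratio (665/615 nm, excitation 320 nm) was read. Proteins: GST-GCK and FLAG-GKRP, each 5 nM, plus 2 uM S6P, pH 7.1 buffer; GCK-free wells define minimum signal.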

[4] = qHTS Assay for Identifying Gametocytocidal Compounds (AID 743244); further: potency means the concentration at half of the fitted maximal effect;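 on max response: actives lower the fluorescent signal which means gametocytes are killed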; conditions: P. falciparum 3D7 stage III-V gametocytes, alamarBlue, 72 h; max response: stronger effect = lower value
Summary of the method: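 Fluorescence at Ex 525/Em 598 nm, recorded 24 h after alamarBlue addition, reports residual metabolic activity of 3D7 gametocytes (stages III–V) following 72 h compound exposure at 37 °C, 5% CO2.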

[5] = qHTS assay for small molecule agonists of the antioxidant response element (ARE) signaling pathway measured by Nrf2-dependant transcriptional activity - cell viability counter screen (AID 720653; active means well fitted curve in the direction sought with a large enough effect in the repeat runs; an effect the other way counts as inactive or inconclusive); conditions: ARE-bla HepG2 viability, CellTiter-Glo ATP luminescence, 16 h; max response: stronger effect = lower value
Summary of the method: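 ARE-bla HepG2 cells (2,000/well) rested 5 hrs at 37C/5% CO2, then exposed to compounds in DMSO for 16 hrs. Viability was read in the same wells as intracellular ATP by luminescence, 30 min at room temperature after reagent addition.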

[6] = qHTS assay for cell viability of HEK293 cells (AID 743288); conditions: ATP luminescence (CellTiter-Glo), 18 h; max response: stronger effect = lower value; further: nearly all actives have a fitted effect of over 50% in size
Summary of the method: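 Readout is luciferase-coupled ATP content (CellTiter-Glo luminescence, 30 min room temperature) as a measure of metabolically competent cells. Parental HEK293 cells were plated 5 h or more before compound addition, then treated 18 h at 37 C.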

[7] = qHTS assay for cell viability of the p53RE-bla HCT-116 cell line (AID 743292); further: nearly all actives have a fitted effect of over 55% in size
Summary of the method: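 Readout: CellTiter-Glo luminescence after 30 min RT. Treatment: compounds in DMSO, 16 h, 37 C. Cells: CellSensor p53RE-bla HCT-116, 4,000/well, preincubated 5 h.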

[8] = qHTS profiling for inhibitors of Plasmodium falciparum (3D7) proliferation (AID 743322);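 further: infected erythrocytes exposed to compound for 72 h before lysis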; conditions: P. falciparum 3D7 proliferation; at 28.7 µM (top of the series)
Summary of the method: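 Parasite DNA was quantified by SYBR Green I fluorescence (ex 485, em 535 nm) after overnight lysis in saponin/Triton buffer at room temperature. Cultures at 0.3% parasitemia and 2.5% hematocrit were first exposed to compound for 72 h at 37 C; signals were normalised to artemisinin (0.29 uM) and vehicle wells.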

[9] = qHTS profiling for inhibitors of Plasmodium falciparum (DD2) proliferation (AID 743323; call rule not given here); conditions: lower = more inhibition; at 28.7 µM (top of the series)
Summary of the method: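 1536-well qHTS; infected RBCs 0.3% parasitemia/2.5% Hct final; cpd 72 h 37 C 5% CO2; lysis buffer + SYBR Green I, o/n RT dark; FI 485/535; norm. to 0.29 uM artemisinin and DMSO, plate-stack corrected.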

T1 sequence (P35557 whole entry, looked up): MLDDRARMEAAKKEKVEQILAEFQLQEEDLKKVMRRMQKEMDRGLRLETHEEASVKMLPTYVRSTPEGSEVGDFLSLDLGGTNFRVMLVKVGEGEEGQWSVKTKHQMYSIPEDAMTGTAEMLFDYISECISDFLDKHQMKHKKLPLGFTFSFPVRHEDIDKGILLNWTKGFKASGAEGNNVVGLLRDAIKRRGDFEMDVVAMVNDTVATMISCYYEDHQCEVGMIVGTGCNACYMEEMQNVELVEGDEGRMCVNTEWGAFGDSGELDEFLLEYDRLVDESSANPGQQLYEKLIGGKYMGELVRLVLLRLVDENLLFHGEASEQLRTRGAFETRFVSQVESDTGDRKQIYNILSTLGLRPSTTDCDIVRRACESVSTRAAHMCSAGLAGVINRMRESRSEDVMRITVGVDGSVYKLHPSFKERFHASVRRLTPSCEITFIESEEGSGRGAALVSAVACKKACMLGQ
T1 sequence (Q14397 whole entry, looked up): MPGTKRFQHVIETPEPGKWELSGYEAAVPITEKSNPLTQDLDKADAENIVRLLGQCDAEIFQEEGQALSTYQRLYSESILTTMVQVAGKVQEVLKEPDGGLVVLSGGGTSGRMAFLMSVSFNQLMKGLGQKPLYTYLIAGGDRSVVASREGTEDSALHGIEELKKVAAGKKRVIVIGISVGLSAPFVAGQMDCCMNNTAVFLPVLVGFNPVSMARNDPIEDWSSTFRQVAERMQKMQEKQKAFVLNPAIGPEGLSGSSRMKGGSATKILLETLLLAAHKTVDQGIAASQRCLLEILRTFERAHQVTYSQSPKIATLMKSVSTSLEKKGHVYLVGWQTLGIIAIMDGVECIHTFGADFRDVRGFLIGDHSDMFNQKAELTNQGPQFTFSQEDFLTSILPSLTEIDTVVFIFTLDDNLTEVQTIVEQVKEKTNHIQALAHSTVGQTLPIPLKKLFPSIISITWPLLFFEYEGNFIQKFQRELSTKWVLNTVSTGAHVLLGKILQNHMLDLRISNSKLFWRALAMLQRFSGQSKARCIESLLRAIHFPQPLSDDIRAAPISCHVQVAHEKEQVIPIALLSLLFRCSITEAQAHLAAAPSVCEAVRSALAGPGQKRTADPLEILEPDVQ

C=CCN1CC[C@]23c4c5ccc(O)c4O[C@H]2/C(=N/NC(=O)c2ccccc2)CC[C@@]3(O)[C@H]1C5
Potency [1]: inactive | outcome [2]: inactive | outcome [3]: inactive

CNc1ccc2oc(C[C@H]3O[C@@]4(CC[C@H]3C)O[C@H]([C@H](C)C(=O)c3ccc[nH]3)[C@H](C)C[C@H]4C)nc2c1C(=O)O
Potency [1]: inactive | outcome [2]: inactive | outcome [3]: inactive | Potency [4]: 2350 nM (active)

Nc1ccc(CCN2CCN(c3cccc(C(F)(F)F)c3)CC2)cc1
Potency [1]: inactive | outcome [2]: inactive | outcome [3]: inactive

O=S1(=O)N(CCN2CC=C(c3c[nH]c4cc(F)ccc34)CC2)c2cccc3c2N1CCC3
Potency [1]: inactive | outcome [2]: inactive | outcome [3]: inactive

COc1ccc2c(c1)[C@@]13CCCC[C@H]1[C@@H](C2)NCC3
Potency [1]: inactive | outcome [2]: inactive | outcome [3]: inactive

CCOP(=O)(OCC)O/C(=C/Cl)c1ccc(Cl)cc1Cl
max response [5]: -18.8% (inactive) and -8.15% (inactive) | max response [4]: -0.665% (inactive) | max response [6]: -28.5% (inactive) and -27.3% (inactive) | Potency [7]: inactive

C=CCN1CC[C@]23c4c5ccc(O)c4O[C@@H]2/C(=N/N=C2\CC[C@@]4(O)C6Cc7ccc(O)c8c7[C@@]4(CCN6CC=C)[C@@H]2O8)CC[C@@]3(O)C1C5
Potency [1]: inactive | outcome [2]: inactive | outcome [3]: inactive

CC(N)c1cccc(Cl)c1Cl (stereo not drawn)
Potency [1]: inactive | outcome [2]: inactive | outcome [3]: inactive

CCS(=O)(=O)Nc1cccc(C(=C2CCCCC2)c2cnc[nH]2)c1
Potency [1]: inactive | outcome [2]: inactive | outcome [3]: inactive

CCOC(=O)c1ncn2c1[C@@H]1CCCN1C(=O)c1cc(OC)ccc1-2
Potency [1]: inactive | outcome [2]: inactive | outcome [3]: inactive

OC1CCCCC1N1CCC(c2ccccc2)CC1 (stereo not drawn)
Potency [1]: inactive | outcome [2]: inactive | outcome [3]: inactive

N[C@@H](Cn1ccc(=O)[nH]c1=O)C(=O)O
Potency [1]: inactive | outcome [2]: inactive | outcome [3]: inactive | max response [4]: 15.1% (inactive)

CCCn1c(C)c(C(=O)c2ccc3ccccc3c2)c2ccccc21
Potency [1]: inactive | outcome [2]: inactive | outcome [3]: inactive | max response [4]: 6.14% (inactive)

c1ccc2cc(CC3=NCCN3)ccc2c1
Potency [1]: inactive | outcome [2]: inactive | outcome [3]: inactive | max response [4]: 5.44% (inactive)

O=[N+]([O-])c1ccc2nc(N3CCNCC3)ccc2c1
Potency [1]: inactive | outcome [2]: inactive | outcome [3]: inactive

CCCSP(=O)(OCC)SCCC
max response [5]: -15.9% (inactive) | max response [6]: -0.31% (inactive) | Potency [7]: inactive

NCCc1ccc(S(=O)(=O)F)cc1
Potency [1]: inactive | outcome [2]: inactive | outcome [3]: inactive | max response [4]: 22.8% (inactive)

CCCN(CCC)[C@@H]1CCc2cccc(O)c2C1
Potency [1]: inactive | outcome [2]: inactive | outcome [3]: inactive

NCC(CP(=O)(O)O)c1ccc(Cl)cc1 (stereo not drawn)
Potency [1]: inactive | outcome [2]: inactive | outcome [3]: inactive | max response [4]: 18.6% (inactive)

CC(=O)OCC1=C(C(=O)O)N2C(=O)[C@@H](NC(=O)CCC[C@@H](N)C(=O)O)[C@H]2SC1
Potency [1]: inactive | outcome [2]: inactive | outcome [3]: inactive

C=CCN(C1=NCCN1)c1c(Cl)cccc1Cl
Potency [1]: inactive | outcome [2]: inactive | outcome [3]: inactive

NC(=O)CI
Potency [1]: inactive | outcome [2]: inactive | outcome [3]: inactive | max response [4]: 8.04% (inactive)

CCCN(CCC)C1CCc2cccc(O)c2C1 (stereo not drawn)
Potency [1]: inactive | outcome [2]: inactive | outcome [3]: inactive

CC(=O)c1c(O)c(C)c(O)c(Cc2c(O)c3c(c(C(=O)/C=C/c4ccccc4)c2O)OC(C)(C)C=C3)c1O
remaining parasite growth % (stronger effect = lower value) [8]: -0.946% | activity, percent of control [9]: -0.827%

NC(Cc1ccc(N(CCCl)CCCl)cc1)C(=O)O (stereo not drawn)
remaining parasite growth % (stronger effect = lower value) [8]: 34.1% | activity, percent of control [9]: 18.8%

CC(N)[C@H](O)c1ccc(O)c(O)c1 (stereo partly drawn)
outcome [2]: inactive | outcome [3]: inactive | max response [4]: 7.97% (inactive)

CCCN(CCC)C1Cc2cc(OC)c(OC)cc2C1
Potency [1]: inactive | outcome [3]: inactive | max response [4]: 13.4% (inactive)

CC(C)(O)[C@@H]1C2OC(=O)[C@@H]1[C@]1(O)C[C@H]3O[C@]34C(=O)O[C@H]2[C@]14C (tested in a mixture with another compound)
Potency [1]: inactive | outcome [3]: inactive | max response [4]: 18.2% (inactive)

O=[N+]([O-])/C=C/c1ccc2c(c1)OCO2
outcome [2]: inactive | outcome [3]: inactive | Potency [4]: 1580 nM (active)

COc1ccc2c(c1)c(CCN1CCOCC1)c(C)n2C(=O)c1cccc(Cl)c1Cl
outcome [2]: inactive | outcome [3]: inactive | max response [4]: 23.8% (inactive)

CN(N=O)c1ccc(O)c(O)c1
Potency [1]: inactive | Potency [4]: 1000 nM (active)

COc1ccc2c(c1)/C(=C/c1cnc[nH]1)C(=O)N2
outcome [2]: inactive | outcome [3]: inactive

N#C/C(=C/c1ccc(O)c(O)c1)C(N)=S
outcome [2]: inactive | outcome [3]: inactive | max response [4]: 27.1% (inactive)

NC(=O)c1ccc(OCC(O)CN2CC=C(c3ccc(F)cc3)CC2)cc1 (stereo not drawn)
outcome [2]: inactive | outcome [3]: inactive

CC(=O)NBr
outcome [2]: inactive | outcome [3]: inactive | max response [4]: 10.7% (inactive)
